GLP1R cytotox – cytotoxicity counter-screen for GLP-1 receptor inverse agonists; HEK293 cAMP-luciferase reporter cells, luminescence, 24 h; Potency, µM (top dose mostly 38.3 µM), for the others: top-dose activity change, negative = inhibition, usual class: inhibitors; 410,000 compounds, 0.13% hits; AID 624418;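 further: loss of luciferase light is scored as toxicity; on the % scale 0 is the no-effect control and ±100 the full control effect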
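1536-well qHTS counterscreen of the MLSMR; 200 cells/uL, 12 h pre-incubation, 23 nL cpd, 24 h at 37 deg C 5% CO2, luciferase detection reagent, 12 min RT, luminescence. Inhibition = undesired.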
GLP-1R agonist – agonists of human GLP-1 receptor; HEK293 GLP-1R CRE-luciferase, luminescence, 4-6 h; cells express a hypersensitive GLP-1R form; Potency, µM (series often up to 45.6 µM), for inactives: top-dose activation, most hits filed as activators; 380,000 compounds, 0.007% hits; P43220; AID 624172; further: % of control where 0% means no effect
RGS4 inhibitor – human RGS4 inhibition. P49798. Transcreener GDP fluorescence polarization, RGS4-accelerated GTP hydrolysis. Potency, µM (series often up to 114 µM), inactives show top-dose activity change, negative = inhibition, hits mostly inhibitors. 390,000 compounds, 0.039% hits. AID 504845; further: on the % scale 0 is the no-effect control and ±100 the full control effect; nearly all actives have a fitted effect of over 75% in size
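MLSMR compounds (23 nl, pin-transferred) preincubated 10 min at room temperature with a 500nM (2x) first reagent, then RGS4 at 900nM (2x) plus Transcreener GDP mix added; fluorescence polarization (620/688 nm) read before and after 90 min at 30 °C.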
PTHR1 agonist – activates the human parathyroid hormone receptor PTHR1; 410,000 compounds, 0.075% hits; Potency, µM (top dose mostly 115 µM), inactives show top-dose activation, hits mostly activators; HEK293 GP2 PTHR1 cells, GloSensor cAMP luminescence, 1 h; Q03431; further: nearly all actives have a fitted effect of over 55% in size
Target sequence (Q03431 whole entry, looked up): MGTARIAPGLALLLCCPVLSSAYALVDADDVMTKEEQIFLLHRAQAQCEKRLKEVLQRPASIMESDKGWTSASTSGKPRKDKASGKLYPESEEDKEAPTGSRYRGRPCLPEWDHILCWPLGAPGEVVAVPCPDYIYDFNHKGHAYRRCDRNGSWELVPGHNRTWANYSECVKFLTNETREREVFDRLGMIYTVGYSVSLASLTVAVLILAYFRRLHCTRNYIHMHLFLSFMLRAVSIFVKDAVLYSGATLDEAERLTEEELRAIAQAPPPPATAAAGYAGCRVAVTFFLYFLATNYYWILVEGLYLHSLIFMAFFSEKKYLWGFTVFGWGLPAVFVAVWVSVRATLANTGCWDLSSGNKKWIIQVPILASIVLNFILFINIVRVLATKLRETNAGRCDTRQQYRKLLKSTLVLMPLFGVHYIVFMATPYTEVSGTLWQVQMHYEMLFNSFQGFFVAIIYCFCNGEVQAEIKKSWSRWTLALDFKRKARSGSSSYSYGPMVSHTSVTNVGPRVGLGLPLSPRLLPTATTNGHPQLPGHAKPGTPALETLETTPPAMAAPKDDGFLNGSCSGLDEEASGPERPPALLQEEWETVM
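HEK-293-derived GP2 cells expressing PTHR1 and a GloSensor cAMP reporter, 3,000/well, plated overnight, given luciferin plus IBMX (each 0.5 mM as added) for 1 h at 37 °C, then compound for 1 h at 37 °C. Luminescence was read after 15 min at room temperature.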
GLP-1R inv ag – inverse agonists of human GLP-1 receptor; Potency, µM (highest dose often 38.3 µM), inactives show top-dose activity change, negative = inhibition, most hits filed as inhibitors; 410,000 compounds, 1.6% hits; AID 624417; HEK293 GLP-1R CRE-luciferase, luminescence, 24 h; GLP-1R form is constitutively active; P43220; further: on the % scale 0 is the no-effect control and ±100 the full control effect; nearly all actives have a fitted effect of over 55% in size
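Seeding at 200 cells/uL, 12 h culture, 24 hr compound treatment, then luciferase reagent and a luminescence read; cells are HEK293 stably expressing a constitutively active GLP-1R plus cAMP-responsive luciferase.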
Numbers without * were called inactive; i = inactive; ? = inconclusive; · = no result given; ! = a repeat was not active; [ ] = dose if it differs, or a comment. Hits are enriched below; roughly 1.7% of the tested compounds scored in any of these assays. The call rests on the fitted dose curve; in most records, active means well fitted curve in the direction sought with a large enough effect; inconclusive means small, poorly fitted or top-dose-only effect, or another doubt; inactive means no such curve, though single readings can be large; an effect the other way counts as inactive or inconclusive. Potency means the concentration at half of the fitted maximal effect.

SMILES	GLP1R cytotox	GLP-1R agonist	RGS4 inhibitor	PTHR1 agonist	GLP-1R inv ag
O=C(Cn1ccc(=O)[nH]c1=O)c1ccc([N+](=O)[O-])o1	?	6%	·	-48%	?
O=C(NC1CCCCC1)c1n[nH]c2c1CCCCC2	5%	-8%	19%	-93%	2.5µM*
c1ccc(-c2csc(Nc3ccccn3)n2)cc1	-11%	17%	-12%	-92%	10µM*
O=C(C1CCCN(S(=O)(=O)c2cccc3nsnc23)C1)N1CCN(c2ccccc2F)CC1 (stereo not given)	4%	1%	8%	-27%	-17%
COc1ccc(-c2cc3ccccc3n2CC(O)CN2CCCCC2)cc1 (stereo not given)	0%	0%	1%	?	-5%
CCc1ccc(-n2c(N3CCN(c4ccc(F)cc4)CC3)nc3ccccc3c2=O)cc1	1%	·	9%	i	11µM*
CC(C)c1ccc(S(=O)(=O)c2nnn3c2nc(NCc2cccs2)c2sccc23)cc1	-14%	·	7%	-23%	8%
O=C(O)c1ccc(N/N=C/c2c[nH]c3ccccc23)cc1	0%	-12%	-21%	-31%	5.6µM*
CC1(C(=O)NS(=O)(=O)c2cccc(C#N)c2)CCN1C(=O)CC1CC1 (stereo not given)	3%	1%	·	i	10%
COc1ccc(C(C(=O)Nc2ccc(C(C)C)cc2)N(C)C(=O)Cc2cccs2)cc1 (stereo not given)	-11%	·	5%	-31%	3.2µM*
C=CCn1c(NCc2cc(Cl)ccc2O)nc2ccccc21	-1%	4%	-19%	-90%	11µM*
NS(=O)(=O)c1ccc(NCc2ccccc2OCc2ccccc2F)cc1	-14%	9%	-12%	-35%	14%
CCOC(=O)c1ccc(NC(=O)c2noc3c2CCCC3)cc1	-1%	·	9%	-30%	-18%
CC(C)C[C@H]1CNC(=S)N1CC1CCN(CCC23CC4CC(CC(C4)C2)C3)CC1	-2%	0%	0%	-41%	10µM*
CCC1CN(C(=O)Nc2ccccc2F)c2cc(C)ccc2O1 (stereo not given)	0%	·	2%	-15%	14%
CO/N=C\CC(=O)Nc1ccc(Cl)c(Cl)c1	-19%	5%	-29%	-14%	3.2µM*
c1coc(CNc2nc(N3CCCCC3)nc3ccccc23)c1	?	1%	-11%	-17%[57.5 µM]	?
COC(=O)c1ccc(NC(=O)N2CCN(c3nnc(C)c4c(C)n(-c5ccccc5)nc34)CC2)cc1	-1%	·	-19%	i	0%
O=C1[C@@H]2Cc3c([nH]c4ccccc34)C(c3cccc(Br)c3)N2C(=O)CN1C1CCN(Cc2ccccc2)CC1 (stereo not given in full)	?	4%	19%	i	3.2µM*
CCc1ccc(-c2cc(C)no2)cc1S(=O)(=O)NC(C)Cc1ccco1 (stereo not given)	-9%	28%	-22%	-9%	3.5µM*
O=C(Nc1ccccc1)N(Cc1ccc(Cl)cc1)CC(O)C(F)(F)F (stereo not given)	-19%	12%	24%[11.4 µM]	i	10µM*
CO[C@]1(NC(=O)Cc2cccs2)C(=O)N2C(C(=O)O)=CC(COC(N)=O)S[C@H]21 (stereo not given in full)	·	-4%	·	·	·
COC(=O)N/N=C/c1cn(Cc2ccc(F)cc2)c2ccccc12	-5%	13%	27%	i	7.9µM*
O=C(O)c1ccc(S(=O)(=O)NN=Cc2c[nH]c3ccccc23)cc1	-1%	-6%	·	-4%	1%
COc1ccc(/C=N/Nc2nc(Nc3ccccc3)nc(N3CCCCC3)n2)c(OC)c1	5µM*	3%	?	-24%	?
SMILES	GLP1R cytotox	GLP-1R agonist	RGS4 inhibitor	PTHR1 agonist	GLP-1R inv ag
COc1ccccc1CNc1nc(-c2ccco2)nn1S(=O)(=O)c1ccc(Cl)cc1	13%	·	-2%	i	?
Cc1noc(C)c1CCC(=O)NC1CCCN(Cc2ccc(Cl)cc2)C1 (stereo not given)	-2%	-6%	30%	-12%	-5%
C=CCc1cc(Cl)ccc1OCCOCCNCCOC	?	4%	11%	i	?
CCN(CC)CCNC(=O)C1CCN(S(=O)(=O)c2c(C)noc2/C=C/c2ccccc2F)CC1	?	21%	-39%[56.9 µM]	-17%	3.2µM*!
O=C(N[C@@H](Cc1ccccc1)C(=O)CCl)OCc1ccccc1	-53%	-14%	3.4µM*	-96%	?
CCOCCCNC(=O)C1CCN(C(=O)c2cc3sccc3n2C)CC1	1%	·	5%	i	-6%
Cc1ccn2c(NC(=O)c3cccs3)c(-c3ccccc3)nc2c1	-12%	1%	-12%	-5%	-12%
O=C(NCCc1ccc(Cl)cc1)C1=CC=CN2CCS(=O)(=O)N=C12	6%	8%	-15%	i	9%
CC1=C(C(=O)OC2CCCC2)C(c2coc3ccccc3c2=O)C2=C(CC(C)(C)CC2=O)N1 (stereo not given)	-8%	15%	-16%[11.4 µM]	-52%	2.5µM*
Cc1cccc(CS(=O)(=O)c2ncc(Cl)c(C(=O)NCc3ccc4c(c3)OCO4)n2)c1	-8%	-15%	-37%	-38%	8.9µM*
CCN(CC)CC1C(=O)N(c2ccc(OC)cc2)C1c1ccccc1 (stereo not given)	1%	13%	-7%	i	10µM*
Cc1onc(-c2ccccc2Cl)c1C(=O)O/N=C(\N)c1ccccc1	?	16%	25%	i	10µM*
CCN(CC)C(=S)SCC(=O)NC12CC3CC(CC(C3)C1)C2	0%	18%	-23%	-28%	2.8µM*
Cc1nn(CCC(=O)NCc2cccc(Br)c2)c(=O)c2nn(-c3ccccc3)c(C)c12	4%	·	-9%	-3%	-10%
Cc1ccc2c(c1C)-c1c(ccc(C)c1C)C(=O)C2=O	?	-5%	?	-35%	0.79µM*
CCCCNC(=O)c1ccccc1NC(=O)CCSc1ccccc1	5%	24%	-20%	-21%[57.5 µM]	10µM*
CCN(CC)C(=O)C1CCN(S(=O)(=O)c2c(C)noc2/C=C/c2cccc(C)c2)CC1	-10%	9%	2%	i	10µM*
C=CC[C@@H](CC(=O)N(CCO)Cc1ccccc1)C(=O)N[C@@H](COC(=O)[C@@H](CC=C)CC(=O)OC(C)(C)C)Cc1c[nH]c2ccccc12	?	-3%	15%	3%	10µM*
Cc1nc(NC(=O)c2ccccc2)sc1-c1cc(C(=O)N2CCOCC2)nn1Cc1ccccc1	7%	23%	·	-83%	-16%
Cc1cn2c(=O)cc(COC(=O)c3cccc(NC(=O)COc4ccccc4Cl)c3)nc2s1	2%	·	-6%	-31%	9%
Cc1ccc(NC(=O)NC(C)c2c(-n3cccc3)sc(C)c2C)cc1F (stereo not given)	-28%	·	17%	-40%	?
COc1ccc(-c2oc3ccccc3c(=O)c2OC(=O)c2ccc(C)cc2)cc1	108%	3%	-21%	i	5%

From PubChem
